The panel holds about 83,000 compounds, 20% with a hit somewhere; the sample as a whole holds those more often.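 Cells were grown in 96-well plates and exposed to the test compound at a single concentration for 48 hours; results are reported as percent growth, with values below 10 considered active.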 A number with no mark means an inactive call. Active and inactive are the calls of the source.

The record followed here is PubChem BioAssay (NCI).

Some test systems named below: NCI-H23 lung; NCI-H226 lung; NCI-H322M lung; HOP-62 NSCLC; NCI-H460 lung; HOP-92 NSCLC; NCI-H522 lung; A549/ATCC NSCLC; 786-0 renal; DU-145 prostate; K-562 leukemia; MALME-3M melanoma; MDA-MB-231 breast; SF-268 CNS; SF-295 CNS; SF-539 CNS; M14 melanoma; RXF 393 renal; UACC-257 melanoma; COLO 205 colon.
Common to all, as to experiment: NCI-60 one-dose screen, 48 h (100 = growth as untreated, 0 = no growth, -100 = all killed)
Details in all cases: 10 µM unless noted

With `CCN(CCN(C)C)C(=O)CNCc1cc(C(N)=O)ccn1`, the growth with NCI-H23 lung was 101%; in the test with NCI-H226 lung it was 89.1%; in the test with NCI-H322M lung, 106%; with HOP-62 NSCLC it was 87%; in the test on NCI-H460 lung, 108%; with HOP-92 NSCLC, 87.2%. Further, the growth is 78.1% with NCI-H522 lung; 72.4% in the test with A549/ATCC NSCLC; 103% in the test on 786-0 renal; 112% with DU-145 prostate; 95.2% in the test on K-562 leukemia; 114% with MALME-3M melanoma. Besides, the growth is 97.6% in the test on MDA-MB-231 breast; 108% in the test with SF-268 CNS; 104% with SF-295 CNS; 105% with SF-539 CNS; 103% in the test with M14 melanoma.

Turning to `COc1cc(Nc2ncc(F)c(Nc3ccc4c(n3)N(COP(=O)(O)O)C(=O)C(C)(C)O4)n2)cc(OC)c1OC`, the growth in the test with NCI-H23 lung was 29.7%; in the test with NCI-H226 lung it was -14.6% (active); with NCI-H322M lung it was 20.6%; in the test with HOP-62 NSCLC it was 2.67% (active); in the test on NCI-H460 lung, 25.4%; in the test with HOP-92 NSCLC, -39.5% (active). The growth is -28.5% (active) with NCI-H522 lung; 0.294% (active) in the test with A549/ATCC NSCLC; -23.8% (active) in the test on 786-0 renal; 30.9% in the test on DU-145 prostate; 32.3% in the test on K-562 leukemia; 53.1% with MALME-3M melanoma. Moreover, the growth is 15.9% with MDA-MB-231 breast; -79.9% (active) in the test on RXF 393 renal; 7.3% (active) in the test with SF-268 CNS; 15.5% in the test with SF-295 CNS; -70.1% (active) in the test on SF-539 CNS; 66.2% with UACC-257 melanoma. In addition, the growth with M14 melanoma is 39%.

For `Cc1ccc(N)cc1CN1C(=O)c2ccccc2C1=O`, the growth with NCI-H23 lung is 105%; in the test with NCI-H226 lung, 93.1%; in the test with NCI-H322M lung, 104%; with HOP-62 NSCLC, 97.1%; with NCI-H460 lung it was 105%; in the test with HOP-92 NSCLC, 86.9%. Further, the growth is 58.5% with NCI-H522 lung; 105% with A549/ATCC NSCLC; 98.5% in the test with 786-0 renal; 105% in the test on DU-145 prostate; 105% in the test on K-562 leukemia; 101% with MALME-3M melanoma. For the same compound, the growth in the test with MDA-MB-231 breast was 106%; in the test on RXF 393 renal it was 102%; in the test on SF-268 CNS it was 121%; in the test with SF-295 CNS, 118%; with SF-539 CNS it was 107%; in the test with UACC-257 melanoma, 100%. Further, in the test on M14 melanoma, the growth was 96.9%.

In the case of `Cc1cccc(NC(=O)[C@@H]2c3ccccc3C(=O)N(c3ccc(Cl)cc3)[C@H]2c2ccc(Cl)cc2)n1`, the growth was 57.9% with NCI-H23 lung; 55.1% with NCI-H226 lung; 80.8% with NCI-H322M lung; 53.1% with HOP-62 NSCLC; 52.5% with NCI-H460 lung; 42% in the test on HOP-92 NSCLC. Besides, the growth with NCI-H522 lung was 38.7%; in the test with A549/ATCC NSCLC, 23.6%; in the test on 786-0 renal, 61.2%; in the test with DU-145 prostate, 79.8%; in the test with K-562 leukemia it was 47.7%; with MALME-3M melanoma it was 61.1%. Moreover, the growth in the test with MDA-MB-231 breast is 32.1%; in the test with SF-268 CNS, 62.8%; in the test with SF-295 CNS it was 24.1%; in the test with SF-539 CNS it was 71%; in the test on M14 melanoma it was 45.8%.

With `Cc1cc(Nc2ncc(Cl)c(Nc3ccccc3S(=O)(=O)C(C)C)n2)c(OC(C)C)cc1C1CCNCC1`, the growth with NCI-H23 lung was -86.5% (active); in the test on NCI-H226 lung it was -64.8% (active); in the test with NCI-H322M lung it was -93.9% (active); in the test on HOP-62 NSCLC, -94.5% (active); with NCI-H460 lung, -86.5% (active); with HOP-92 NSCLC it was -92.3% (active). Also, the growth was -89.3% (active) in the test on NCI-H522 lung; -99.8% (active) in the test on A549/ATCC NSCLC; -91.2% (active) in the test on 786-0 renal; -99% (active) in the test with DU-145 prostate; -53.5% (active) in the test on K-562 leukemia; -84.9% (active) in the test with MALME-3M melanoma. The growth with MDA-MB-231 breast is -88% (active); in the test with RXF 393 renal, -93.4% (active); with SF-268 CNS, -95.3% (active); with SF-295 CNS, -91.6% (active); in the test with SF-539 CNS, -98.9% (active); with UACC-257 melanoma it was -90.1% (active). The growth in the test with M14 melanoma is -95.2% (active).

In the case of `CCCC(=O)OCC1OC(n2cnc3c(=S)nc[nH]c32)C(OC(=O)CCC)C1OC(=O)CCC` (centres undefined), the growth in the test on NCI-H23 lung is 29.4%; in the test with NCI-H226 lung it was 32.5%; with NCI-H322M lung it was 35.4%; with HOP-62 NSCLC, 24.1%; in the test on NCI-H460 lung, 54.9%; with HOP-92 NSCLC it was 17.9%. The growth is -12.7% (active) with NCI-H522 lung; 83.9% in the test on A549/ATCC NSCLC; 22.3% with 786-0 renal; 67.3% with COLO 205 colon; 42.1% in the test with DU-145 prostate; 51.8% in the test on MALME-3M melanoma. Further, the growth in the test with MDA-MB-231 breast was 45.2%; with SF-268 CNS, 52.5%; in the test with SF-295 CNS, 36.8%; in the test on SF-539 CNS, 22.1%; in the test with M14 melanoma it was 13%.

In the case of `O=C(O)c1ccc2c(c1)nc(Nc1cccc(Cl)c1)c1ccncc12`, the growth is 2.72% (active) in the test on NCI-H23 lung; 3.78% (active) in the test on NCI-H226 lung; -25.5% (active) in the test with NCI-H322M lung; -1.83% (active) in the test with HOP-62 NSCLC; 14.7% in the test on NCI-H460 lung; -20.3% (active) in the test on HOP-92 NSCLC. Besides, the growth with NCI-H522 lung is -35.7% (active); in the test on A549/ATCC NSCLC it was 27.8%; in the test with 786-0 renal, 17.5%; in the test with DU-145 prostate, 33.7%; in the test on K-562 leukemia, 8.63% (active); in the test with MALME-3M melanoma, -10.2% (active). Besides, the growth with MDA-MB-231 breast was 3.58% (active); with RXF 393 renal, -9.7% (active); with SF-268 CNS it was 14.8%; in the test with SF-295 CNS, 6.7% (active); in the test on SF-539 CNS it was -23.8% (active); with UACC-257 melanoma, -7.85% (active). The growth with M14 melanoma is -0.117% (active).

`CNC(=O)c1c(C)oc2cc(Oc3ncnc4cc(OC)c(OC)cc34)ccc12`: the growth with NCI-H23 lung was 93.8%; in the test with NCI-H226 lung, 59.4%; in the test on NCI-H322M lung, 93.9%; with HOP-62 NSCLC, 82.9%; in the test with NCI-H460 lung, 106%; in the test with HOP-92 NSCLC, 81.1%. The growth is 89.5% with NCI-H522 lung; 81.1% in the test with A549/ATCC NSCLC; 102% with 786-0 renal; 101% with DU-145 prostate; 88.4% in the test with K-562 leukemia; 104% in the test on MALME-3M melanoma. Besides, the growth was 101% in the test with MDA-MB-231 breast; 66.4% with RXF 393 renal; 70.7% in the test with SF-268 CNS; 96% in the test with SF-295 CNS; 41.6% in the test on SF-539 CNS; 86.6% in the test on UACC-257 melanoma. For the same compound, the growth with M14 melanoma was 98.2%.

Take `Clc1ccc(Nc2nccc(Nc3ccc4[nH]ncc4c3)n2)cc1`: the growth with NCI-H23 lung was 45.7%; with NCI-H226 lung, 28.2%; with NCI-H322M lung, 74.8%; in the test with HOP-62 NSCLC, 65.5%; with NCI-H460 lung, 41%; in the test with NCI-H522 lung it was 20.8%. In addition, the growth was 50.2% in the test with A549/ATCC NSCLC; 57.4% in the test on 786-0 renal; 42.2% with COLO 205 colon; 49.8% with DU-145 prostate; -7.92% (active) with K-562 leukemia; 87.5% with MALME-3M melanoma. The growth in the test with MDA-MB-231 breast is 68.8%; with RXF 393 renal, 35.1%; in the test on SF-268 CNS, 60.4%; in the test on SF-295 CNS, 70.9%; with SF-539 CNS, 75.8%; with UACC-257 melanoma, 87.6%.
